In the supplement of paper PMC6555819:

Key:
Assay in all cases: PBM binding z-score (relative to random genomic background probes); higher = stronger binding; sequences stand for … in GC…GCGATTGACAGCGTAGAATGAAGG
[1] = test system: FXR:RXRa (NR concentration 270 nM, RXRa partner concentration 90 nM)
Procedure, shortened: (§1)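 Ligand-free nuclear receptor dimers were bound for 1 h to custom Agilent 4×180K protein-binding microarrays. Detection used antibodies against each partner (one per run). Binding z-scores rest on regression-normalized fluorescence, with random background probes as the reference.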

[2] = test system: LXRa:RXRa (NR concentration 270 nM, RXRa partner concentration 90 nM)
Procedure, shortened: as §1

[3] = test system: LXRa homodimer (NR concentration 270 nM)
Procedure, shortened: as §1

[4] = test system: LXRb:RXRa (NR concentration 270 nM, RXRa partner concentration 90 nM)
Procedure, shortened: as §1

[5] = test system: LXRb homodimer (NR concentration 270 nM)
Procedure, shortened: as §1

[6] = test system: PPARa:RXRa (NR concentration 270 nM, RXRa partner concentration 90 nM)
Procedure, shortened: as §1

[7] = test system: PPARg:RXRa (NR concentration 180 nM, RXRa partner concentration 90 nM)
Procedure, shortened: as §1

[8] = test system: PPARg:RXRa 270nM:90nM, anti-RXR (NR concentration 270 nM, RXRa partner concentration 90 nM)
Procedure, shortened: as §1

[9] = test system: PPARg:RXRa 30nM:10nM, anti-RXR (NR concentration 30 nM, RXRa partner concentration 10 nM)
Procedure, shortened: as §1

[10] = test system: PPARg:RXRa 90nM:30nM, anti-RXR (NR concentration 90 nM, RXRa partner concentration 30 nM)
Procedure, shortened: as §1

[11] = test system: PPARg:RXRa DBDmut IVT, anti-RXR (DBD mutation: RXRa K156A/R161A, NR concentration 270 nM, RXRa partner concentration 90 nM)
Procedure, shortened: as §1

[12] = test system: PPARg:RXRa IVT, anti-PPARg (NR concentration 270 nM, RXRa partner concentration 90 nM)
Procedure, shortened: as §1

[13] = test system: PPARg DBDmut:RXRa IVT, anti-PPARg (DBD mutation: PPARg1 K132A/R137A, NR concentration 270 nM, RXRa partner concentration 90 nM)
Procedure, shortened: as §1

[14] = test system: PPARg DBDmut IVT, anti-PPARg (DBD mutation: PPARg1 K132A/R137A, NR concentration 270 nM)
Procedure, shortened: as §1

[15] = test system: PPARg homodimer (NR concentration 180 nM)
Procedure, shortened: as §1

[16] = test system: PXR:RXRa (NR concentration 270 nM, RXRa partner concentration 90 nM)
Procedure, shortened: as §1

[17] = test system: PXR homodimer (NR concentration 270 nM)
Procedure, shortened: as §1

[18] = test system: RARa:RXR (NR concentration 270 nM, RXRa partner concentration 90 nM)
Procedure, shortened: as §1

[19] = test system: RARa homodimer (NR concentration 270 nM)
Procedure, shortened: as §1

[20] = test system: RARb:RXRa (NR concentration 270 nM, RXRa partner concentration 90 nM)
Procedure, shortened: as §1

Sequence	PBM binding z-score [1]	PBM binding z-score [2]	PBM binding z-score [3]	PBM binding z-score [4]	PBM binding z-score [5]	PBM binding z-score [6]	PBM binding z-score [7]	PBM binding z-score [8]	PBM binding z-score [9]	PBM binding z-score [10]	PBM binding z-score [11]	PBM binding z-score [12]	PBM binding z-score [13]	PBM binding z-score [14]	PBM binding z-score [15]	PBM binding z-score [16]	PBM binding z-score [17]	PBM binding z-score [18]	PBM binding z-score [19]	PBM binding z-score [20]
TGAATGAGGTTATAAGATCAGTGAACGTTGCAAA	1.18	1.34	-0.254	1.17	-0.0173	2.66	1.29	1.72	0.94	1.35	1.21	1.6	1.17	0.745	0.394	0.814	0.0458	1.62	0.171	1.25
ACCATTAGTTGAGACGAGGGCAACCGATAGGTTG	0.428	0.177	3.5e-05	0.214	-0.155	0.553	0.56	-0.0707	0.0624	-0.228	0.237	0.503	0.491	-0.276	0.403	1.5	0.41	1.48	-0.14	1.18
TCATATAGGTAAATGCTAGGTGAATGTCCGATCT	0.466	0.779	0.287	0.767	0.0198	1.39	0.932	2.17	3.49	2.66	3.97	2.57	0.725	1.15	0.769	0.548	0.635	1.02	1.27	0.461
TCTTGTAGATCAAGCAGGTAAAGAAAGCCTGAGT	0.242	0.228	-0.344	0.219	-0.624	0.499	-0.39	0.967	2.41	1.62	1.45	0.35	0.0649	0.0829	0.161	0.0667	0.176	0.203	-0.0123	-0.301
CCTCGGAGGACAACAGGAGGTCAGAACTGCCAGA	0.84	1.86	1.93	1.49	-0.518	1.78	0.525	-0.182	-0.754	-0.55	0.236	0.269	-1.45	-1.02	1.52	1.92	0.393	2.08	0.134	2.68
CGTCCAAGGTCAATGCTAGGTAAGTGAAAGCATT	5.28	4.48	0.161	3.61	0.552	5.13	3.69	4.15	0.806	2.86	2.99	3.27	0.401	-0.137	1.55	3.28	0.34	3.5	0.168	4.88
CCTGGTTGGTCAAGGTCACACACGCTATAGGTAC	4.28	4.07	2.43	3.92	1.12	4.3	2.92	3.15	1.15	2.22	1.12	3.26	0.676	0.0653	3.15	4.44	2.85	4.78	2.07	4.41
CGTCCACGGTCAGAGAGGTCAGTGAATGCCGAGT	2.16	1.89	1.45	1.77	-0.73	2.33	0.382	0.996	-0.638	0.247	0.449	1.17	-1.02	-1.36	2.07	3.13	2.89	2.83	0.503	3.95
TAGCGTAGGTCATGGGCCAGTATACCACGCGAAC	4.78	3.98	0.0742	2.68	-0.458	4.58	3.92	4.08	1.41	2.88	0.846	2.41	-0.196	0.0667	0.862	2.19	-0.726	3.4	-0.444	3.9
AGAACGAGGGTAATGAGTTGATAGCACGGGTGGC	-0.398	-0.272	-0.536	-0.672	-0.615	0.387	1.08	0.119	0.202	0.182	1.74	1.31	-0.702	-0.588	-0.465	0.134	1.17	-0.279	-0.76	0.509
ATCGAAAGGTCGTGAGGTGAGTATGCAGAAAGGC	5.14	4.02	0.302	2.91	0.303	5.19	3.67	4.56	1.24	3.19	0.289	2.19	1.46	1.35	1.5	2.98	-0.0975	4.43	0.592	4.01
AGAAAGAGGTTATTAAGATCAGGGAATTGCGGTC	2.15	2.15	0.442	1.75	0.379	2.71	1.18	1.43	0.665	1.29	1.7	1.4	0.63	0.0238	1.2	1.38	0.96	1.93	1.28	1.97
CCTAATGGGCCAAAAAGGTCATTGATGCCGATAA	3.45	4.14	3.21	4.2	0.435	4.59	2.58	3.36	1.37	2.69	2.24	2.34	-0.601	-0.248	3.03	4.65	2.85	5.08	1.31	3.99
GCTGATAGGTCAACTGATGGTCAGCTAAAGCTCG	5.47	4.76	0.669	3.53	0.283	4.84	3.41	4.06	1.34	2.96	3.71	3.35	-0.33	-0.713	4.6	3	-0.565	4.46	1.39	4.48
